These results are taken from PubChem BioAssay (EPA / NIEHS).

Results filed as inconclusive are left out. The source made the active and inactive calls. How the source made its calls, unless noted: active means hit-call score of the fitted dose curve at least 0.9, where 1 is the maximum; inconclusive means response in the unintended direction; inactive means score below 0.9.

The target in assay [1] is Cellular tumor antigen p53 (Homo sapiens) (UniProt P04637). Briefly: TOX21_p53_BLA_p3_ratio: Tox21 HCT-116 p53 Agonism Beta-lactamase Assay, Ratio, Phase 3 (AID 2283596). In short, it runs like this:
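HCT116 p53-bla cells (4000/well) given compound in DMSO (217-fold dilution) after 5 h, incubated 16 h at 37C. CCF4-AM substrate 2 h at room temperature; 460/530 nm emission ratio, gain fitted against DMSO.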

The nature of assay [2]: TOX21_p53_BLA_p4_viability: Viability Assessment in the Tox21 HCT-116 p53 Agonism Beta-lactamase Assay, Phase 4 (AID 2283597).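 Further: hits lower the luminescence signal meaning cytotoxicity.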 In short, it runs like this:
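HCT116 p53-bla cells (4000/well) rested 5 h at 37C, then received compounds in DMSO (217-fold dilution) for 16 h at 37C, 5% CO2. CellTiter-Glo was added after the CCF4-AM read, and luminescence was read after 30 min at room temperature.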

Assay [3] can be described thus: TOX21_p53_BLA_p3_viability: Viability Assessment in the Tox21 HCT-116 p53 Agonism Beta-lactamase Assay, Phase 3 (AID 2283593).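 Further: cells exposed to compound for 16 h before reading.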 In a few lines:
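Cellular ATP was quantified by CellTiter-Glo luminescence, read after 30 min at room temperature. Beforehand, HCT116 cells (4000/well) received compound 5 h post-seeding, 217-fold diluted from DMSO, then incubated 16 h at 37C.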

Assay [4] in a line: TOX21_p53_BLA_p5_viability: Viability Assessment in the Tox21 HCT-116 p53 Agonism Beta-lactamase Assay, Phase 5 (AID 2283600). In short, it runs like this:
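Cells were plated at 4000/well, rested 5 h at 37C, then given compounds in DMSO (217-fold dilution) for 16 h at 37C, 5% CO2. Following the CCF4-AM beta-lactamase read, CellTiter-Glo was added and luminescence was read after 30 min at room temperature.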

Assay [5] deals with Cellular tumor antigen p53 (Homo sapiens) (UniProt P04637). Briefly: TOX21_p53_BLA_p4_ratio: Tox21 HCT-116 p53 Agonism Beta-lactamase Assay, Ratio, Phase 4 (AID 2283601). In short, it runs like this: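 Signal is the blue/green (460nm/530nm) ratio of cleaved versus uncleaved CCF4-AM substrate, read after 2 h substrate loading. Cells were HCT116 carrying the p53-responsive beta-lactamase reporter, dosed 16 h at 37C, 5% CO2; CellTiter-Glo measured in parallel.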
Sequence of Cellular tumor antigen p53 (Homo sapiens) (P04637 whole entry, looked up): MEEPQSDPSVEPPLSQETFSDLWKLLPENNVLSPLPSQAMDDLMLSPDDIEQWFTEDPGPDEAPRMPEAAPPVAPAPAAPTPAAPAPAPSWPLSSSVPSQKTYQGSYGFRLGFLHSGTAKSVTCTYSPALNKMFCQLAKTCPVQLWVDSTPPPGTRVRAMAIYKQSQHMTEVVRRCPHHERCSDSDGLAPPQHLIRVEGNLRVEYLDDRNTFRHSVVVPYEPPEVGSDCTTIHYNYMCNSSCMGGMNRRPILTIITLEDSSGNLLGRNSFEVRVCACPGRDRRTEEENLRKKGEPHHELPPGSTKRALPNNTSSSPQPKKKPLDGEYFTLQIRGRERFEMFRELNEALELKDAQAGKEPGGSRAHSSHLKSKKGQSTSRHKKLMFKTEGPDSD

The target of assay [6] is PGR (gene 5241) (UniProt P06401). The experiment in a line: TOX21_PR_BLA_Followup_Agonist_ratio: Tox21 HEK293 Progesterone Receptor (PR) Agonism Beta-lactamase Follow-Up Assay, Ratio (AID 2283933). In short, it runs like this:
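HEK293T PR-UAS-bla, 2% CS-FBS; 6 hr preincubation, cpd/DMSO pinned, 16 hr 37C/5% CO2; LiveBLAzer B/G 2 hr RT; FRET ch2/ch1 ratio, agonist direction vs DMSO. Viability by CellTiter-Glo in same wells.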

Assay [7] in a line: TOX21_PR_BLA_Followup_Agonist_viability: Viability Assessment in the Tox21 HEK293 Progesterone Receptor (PR) Agonism Beta-lactamase Follow-Up Assay (AID 2283935).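 Further: signal loss means lower viability so actives are cytotoxic.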 In short, it runs like this:
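HEK293T PR-UAS-bla, 3,000 cells/well, 2% CS-FBS; 6 hr pre-incubation; cpd in DMSO, 16 hr 37C; LiveBLAzer 2 hr RT, then CellTiter-Glo 30 min RT, luminescence. Decrease = lost viability.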

Assay [8] is described as follows: TOX21_PR_BLA_Followup_Antagonist_viability: Viability Assessment in the Tox21 HEK293 Progesterone Receptor (PR) Antagonism Beta-lactamase Follow-Up Assay (AID 2283936).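 Further: hits lower the luminescence signal meaning cytotoxicity.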 In short, it runs like this: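 PR-UAS-bla HEK293T cells (3,000/well, 2% charcoal-stripped FBS) given compound plus R5020 agonist, 16 h at 37C. CellTiter-Glo added after bla read, 30 min at room temperature; luminescence loss indicates cytotoxicity.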

The target of assay [9] is PGR (gene 5241) (UniProt P06401). Briefly: TOX21_PR_LUC_Followup_Agonist: Tox21 HEK293 Progesterone Receptor (PR) Agonism Luciferase Follow-Up Assay (AID 2283937; active means hit-call score of the fitted dose curve at least 0.9, where 1 is the maximum; inactive means score below 0.9). In short, it runs like this:
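Cells: HEK293-PR-A-luc, 3,000/well, 10% charcoal-stripped FBS assay medium. Compound added after 5 h; 16 h, 37C, 0% CO2. ONE-Glo luciferase, luminescence. Positive fit vs DMSO.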

For assay [10] the target is unchanged. Briefly: TOX21_PR_LUC_Followup_Antagonist: Tox21 HEK293 Progesterone Receptor (PR) Antagonism Luciferase Follow-Up Assay (AID 2283938).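 Further: curve fitted upward as signal gain over DMSO baseline despite antagonist label.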 In a few lines:
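HEK293-PR-A-luc cells were precultured 5 days in medium with 10% charcoal-stripped FBS, seeded 3,000/well, then exposed to compounds in DMSO for 16 h at 37C. Luciferase was read by ONE-Glo luminescence after 30 min at room temperature.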

The nature of assay [11]: TOX21_PR_LUC_Followup_Antagonist_viability: Viability Assessment in the Tox21 HEK293 Progesterone Receptor (PR) Antagonism Luciferase Follow-Up Assay (AID 2283940). In short, it runs like this: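 Multiplexed viability counter-screen: after 5 days in charcoal-stripped-FBS medium, HEK293-PR-A-luc cells are plated, pinned with DMSO-dissolved compounds for 16 h at 37C, and ATP content is quantified luminescently via CellTiter-Glo.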

The target of assay [12] is Thyroid hormone receptor alpha (Rattus norvegicus) + Thyroid hormone receptor beta (Rattus norvegicus) (UniProt P18113+P63059). Briefly: TOX21_TR_LUC_GH3_Antagonist_Followup: Tox21 GH3 Thyroid Hormone Receptor Antagonism Luciferase Follow-Up Assay (AID 2283942). In short, it runs like this: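 Confirmatory qHTS, antagonist mode: T3 (1.0 nM final) + test cpd, 15 conc, 92 uM–5nM final, GH3 rat pituitary line, 24 h, 37C. Luc reporter, RLU vs DMSO.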

For another assay, the target named is THRB (gene 7068) (UniProt P10828). Briefly: TOX21_TRB_BLA_Antagonist_Followup_ratio: Tox21 Thyroid Hormone Receptor beta Antagonism Beta-lactamase (BLA) Follow-Up Assay, Ratio (AID 2283958). In a few lines: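 HEK293T TRb-bla (GAL4 DBD + hTRβ LBD), 2% cs-FBS phenol red-free DMEM, 5 h attach; cpds 11-pt triplicate, 18 h 37C; CCF4-AM 2 h RT; 460/530 ratio vs DMSO; CellTiter-Glo viability same wells.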
Sequence of THRB (gene 7068) (P10828 whole entry, looked up, the tested form may be a part): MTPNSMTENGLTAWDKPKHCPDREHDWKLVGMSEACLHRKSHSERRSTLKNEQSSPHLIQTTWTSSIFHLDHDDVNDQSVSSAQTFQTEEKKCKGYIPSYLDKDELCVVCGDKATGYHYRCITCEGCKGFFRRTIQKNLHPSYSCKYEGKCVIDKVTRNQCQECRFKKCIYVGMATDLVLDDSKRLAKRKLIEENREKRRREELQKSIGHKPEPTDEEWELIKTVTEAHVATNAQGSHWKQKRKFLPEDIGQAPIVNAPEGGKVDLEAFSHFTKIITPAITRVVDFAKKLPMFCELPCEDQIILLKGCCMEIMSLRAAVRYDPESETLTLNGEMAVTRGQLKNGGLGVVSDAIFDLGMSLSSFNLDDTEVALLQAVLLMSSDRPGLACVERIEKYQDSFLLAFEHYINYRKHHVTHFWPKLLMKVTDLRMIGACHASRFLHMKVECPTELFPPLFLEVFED

Assay [13] can be described thus: TOX21_TRB_BLA_Antagonist_Followup_viability: Viability Assessment in the Tox21 Thyroid Hormone Receptor beta Antagonism Beta-lactamase (BLA) Follow-Up Assay (AID 2283961). In a few lines:
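HEK293T cells stably expressing GAL4-DBD/human TRβ-LBD with UAS-bla reporter, 3,000 cells/well in phenol red-free DMEM, 2% charcoal-stripped FBS. Compounds at 11 concentrations in triplicate, 18 h at 37C/5% CO2; viability by CellTiter-Glo luminescence after 30 min at room temperature.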

The target in assay [14] is Retinoic acid receptor RXR-alpha (Homo sapiens) (UniProt P19793). Briefly: TOX21_TR_RXR_BLA_Antagonist_Followup_ratio: Tox21 Thyroid Hormone Receptor beta Retinoid X Receptor alpha (RXRa) Antagonism Beta-lactamase (BLA) Follow-Up Assay, Ratio (AID 2283972). In a few lines:
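RXRa-UAS-bla HEK293T cells in phenol red-free DMEM with 2% charcoal-stripped FBS; compounds at 11 concentrations in triplicate, 16 h at 37C. LiveBLAzer FRET-B/CCF4-AM substrate 2 h at room temperature; read as 460:530 nm ratio versus DMSO.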

The nature of assay [15]: TOX21_TR_RXR_BLA_Antagonist_Followup_viability: Viability Assessment in the Tox21 Thyroid Hormone Receptor beta Retinoid X Receptor alpha (RXRa) Antagonism Beta-lactamase (BLA) Follow-Up Assay (AID 2283979). In a few lines: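 Follow-up compounds (11 concentrations, triplicate) were incubated 16 h at 37C/5% CO2 with HEK293T RXRa-bla cells seeded at 2,500/well in charcoal-stripped-serum medium. ATP content by CellTiter-Glo luminescence gave viability; curves fitted in both directions against DMSO.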

Sequence of PGR (gene 5241) (P06401 whole entry, looked up): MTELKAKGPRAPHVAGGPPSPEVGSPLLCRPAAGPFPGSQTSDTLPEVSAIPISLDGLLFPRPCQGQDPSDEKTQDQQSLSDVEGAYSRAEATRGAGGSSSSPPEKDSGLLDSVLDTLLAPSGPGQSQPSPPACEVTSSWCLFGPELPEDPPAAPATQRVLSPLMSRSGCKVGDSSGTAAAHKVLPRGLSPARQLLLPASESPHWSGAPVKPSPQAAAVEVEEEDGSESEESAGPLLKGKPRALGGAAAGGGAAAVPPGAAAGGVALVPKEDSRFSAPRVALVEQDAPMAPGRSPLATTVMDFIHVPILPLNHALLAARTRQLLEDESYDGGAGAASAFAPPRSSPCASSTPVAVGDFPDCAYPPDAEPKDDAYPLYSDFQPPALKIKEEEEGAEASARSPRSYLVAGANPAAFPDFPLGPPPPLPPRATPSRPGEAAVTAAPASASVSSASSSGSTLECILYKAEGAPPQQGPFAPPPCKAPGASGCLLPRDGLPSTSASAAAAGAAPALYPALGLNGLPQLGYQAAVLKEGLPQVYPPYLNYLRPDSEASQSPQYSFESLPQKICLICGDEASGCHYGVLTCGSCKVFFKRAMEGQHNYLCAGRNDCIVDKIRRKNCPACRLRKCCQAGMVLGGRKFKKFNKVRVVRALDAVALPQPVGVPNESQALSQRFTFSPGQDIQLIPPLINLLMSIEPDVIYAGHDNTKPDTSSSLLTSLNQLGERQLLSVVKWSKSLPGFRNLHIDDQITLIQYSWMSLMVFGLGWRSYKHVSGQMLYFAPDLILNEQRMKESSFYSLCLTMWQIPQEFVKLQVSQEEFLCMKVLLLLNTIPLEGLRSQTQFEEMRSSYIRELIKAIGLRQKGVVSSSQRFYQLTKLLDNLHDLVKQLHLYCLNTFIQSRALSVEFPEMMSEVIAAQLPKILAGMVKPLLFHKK
Sequence of Retinoic acid receptor RXR-alpha (Homo sapiens) (P19793 whole entry, looked up): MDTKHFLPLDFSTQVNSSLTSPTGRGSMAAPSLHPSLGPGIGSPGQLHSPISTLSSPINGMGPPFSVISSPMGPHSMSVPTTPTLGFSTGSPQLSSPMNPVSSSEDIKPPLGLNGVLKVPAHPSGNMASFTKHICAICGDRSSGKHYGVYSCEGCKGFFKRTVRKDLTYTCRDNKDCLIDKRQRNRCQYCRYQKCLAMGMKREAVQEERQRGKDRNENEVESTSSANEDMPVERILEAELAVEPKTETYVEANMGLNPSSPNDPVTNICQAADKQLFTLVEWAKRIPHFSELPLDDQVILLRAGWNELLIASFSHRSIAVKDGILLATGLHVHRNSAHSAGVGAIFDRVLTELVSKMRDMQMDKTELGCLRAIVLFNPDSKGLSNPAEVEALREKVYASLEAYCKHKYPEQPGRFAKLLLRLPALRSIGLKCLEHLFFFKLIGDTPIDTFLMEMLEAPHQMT

As for `CCCSSC(CCO)=C(C)N(C=O)Cc1cnc(C)nc1N`, the outcome in assay [1] and in [2] was inactive.
With `CN1CCN2c3ncccc3Cc3ccccc3C2C1` (stereo unspecified), the outcome in [1] was inactive.
On to `CC(CCc1ccc(O)cc1)NCC(O)c1ccc(O)cc1` (stereo unspecified), for which the outcome in [1] was inactive.
Consider `CCC(=O)OC(OP(=O)(CCCCc1ccccc1)CC(=O)N1C[C@H](C2CCCCC2)C[C@H]1C(=O)O)C(C)C` (stereo partly specified), for which the compound was classed as inactive in [3], in [2], in assay [4] and in [5].
For the compound `CN(C)CCN1C(=O)c2ccccc2N(C)c2ccccc21`, in [1], the outcome was inactive.
For `CN1CCN(C2=Nc3cc(F)ccc3Cc3ccccc32)CC1`, the result (with PGR (gene 5241) [6]; in [7]; in [8]; with PGR (gene 5241) [9]; with PGR (gene 5241) [10]; in [11]) was inactive.
On to `O=C(O)c1cc(O)c2c(c1)[O][Bi][O]2`, for which the compound was called inactive in assay [2].
As to `NNc1nnc(Cc2ccncc2)c2ccccc12`, the outcome (in assay [12]; with THRB (gene 7068); in assay [13]; in assay [14]; in assay [15]) was inactive.
